Assay outcomes deposited in PubChem BioAssay by Sanford-Burnham Center for Chemical Genomics.
This is a sample that favours compounds with a hit; in the whole collection about 2.6% have one here.
eIF4H FP inh: human eIF4H binding inhibitors, primary screen, translation initiation inhibitor project, biochemical, uHTS, fluorescence polarization. 0.94% of 290,000 active. inhibition, % at 35 µM. eIF4H fluorescence polarization binding assay. Eukaryotic translation initiation factor 4H (Homo sapiens), Q15056;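 also: calls also rest on retests at 20 µM and on dose response follow-up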
APOBEC3G inh: APOBEC3G DNA deaminase inhibitors, primary screen, biochemical, fluorescence, single-stranded DNA substrate, uHTS; DNA dC->dU-editing enzyme APOBEC-3G (Homo sapiens), Q9HC16; recombinant A3G, ssDNA deamination FAM/TAMRA fluorescence; inhibition, % at 20 µM; 0.28% of 330,000 active; AID 493012, 2011;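 active = inhibition of at least 40% at 20 µM, with no more than 30% in the related APOBEC3A deaminase screen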;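 also: plate controls were DMSO wells with A3G for no effect and wells lacking A3G enzyme for full effect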
PABP polyA inh: PABP poly(A) RNA binding inhibitors, primary screen, biochemical, fluorescence polarization, uHTS. calls only at 35 µM. 1% of 290,000 active. Polyadenylate-binding protein 1 (Homo sapiens), P11940;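 also: calls also rest on retests at 20 µM and on dose response follow-up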
Target sequence (P11940 whole entry, looked up): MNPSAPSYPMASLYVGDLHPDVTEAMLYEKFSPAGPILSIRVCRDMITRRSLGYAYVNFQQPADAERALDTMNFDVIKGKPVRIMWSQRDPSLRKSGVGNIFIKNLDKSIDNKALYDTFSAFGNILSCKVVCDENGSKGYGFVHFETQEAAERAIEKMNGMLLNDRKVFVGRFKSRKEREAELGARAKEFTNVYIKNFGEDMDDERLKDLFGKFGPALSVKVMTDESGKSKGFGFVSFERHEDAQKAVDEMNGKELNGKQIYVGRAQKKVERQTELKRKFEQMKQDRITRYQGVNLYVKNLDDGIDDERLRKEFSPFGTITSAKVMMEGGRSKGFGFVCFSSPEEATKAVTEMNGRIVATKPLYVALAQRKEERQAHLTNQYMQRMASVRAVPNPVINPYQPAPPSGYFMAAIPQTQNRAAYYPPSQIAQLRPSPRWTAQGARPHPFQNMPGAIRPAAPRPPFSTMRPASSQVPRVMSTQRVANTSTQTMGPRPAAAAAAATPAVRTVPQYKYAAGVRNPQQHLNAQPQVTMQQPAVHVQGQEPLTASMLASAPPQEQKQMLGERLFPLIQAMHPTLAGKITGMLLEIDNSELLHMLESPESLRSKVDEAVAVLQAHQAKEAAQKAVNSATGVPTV
PHOSPHO1 block: PubChem AID 1565 | 1.1% of 290,000 active | Phosphoethanolamine/phosphocholine phosphatase (Homo sapiens), Q8TCT1 | inhibition, % at 13.3 µM | recombinant PHOSPHO1, absorbance phosphatase assay; in the data active = inhibition above about 60%
MLLE-PAM2 inh: inhibitors of PABP1 MLLE–PAM2 peptide binding, primary screen, biochemical, fluorescence polarization, FITC-PAM2, GST-MLLE. Polyadenylate-binding protein 1 (Homo sapiens), P11940. inhibition, % at 20 µM. 0.36% of 360,000 active. AID 588489, 2011; in the data active = inhibition above about 35%, passing the limit was not always enough;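 also: plate controls were DMSO wells with GST-MLLE for no effect and wells lacking GST-MLLE protein for full effect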
APOBEC3A inh: APOBEC3A ssDNA deaminase inhibitors, primary screen, selectivity assay for APOBEC3G inhibitor project, biochemical, FAM/TAMRA oligo cleavage fluorescence. DNA dC->dU-editing enzyme APOBEC-3A (Homo sapiens), P31941. recombinant A3A, FAM/TAMRA ssDNA deamination fluorescence. inhibition, % at 20 µM. 0.41% of 330,000 active;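 active = at least 40% inhibition at 20 µM here, with at most 30% in a related deaminase screen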;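 also: plate controls were A3A with DMSO for no effect and wells lacking A3A enzyme for full effect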
* marks the source's active call; other numbers are inactive results; i = inactive; ? = inconclusive; nt = no result shown; + = active, no number. Unless noted, no rule for the calls is given here.

SMILES	eIF4H FP inh	APOBEC3G inh	PABP polyA inh	PHOSPHO1 block	MLLE-PAM2 inh	APOBEC3A inh
CNC(=O)c1ccsc1NC(=O)c1sc2ccccc2c1Cl	54*	-10	+	14	-22	-5
COc1ccccc1CN1CC(C(=O)NCC2(O)CCCCC2)CCC1=O (stereo unspecified)	nt	nt	nt	nt	4	nt
O=c1cc(CN2CCCc3ccccc32)nc2sccn12	94*	-3	i	5	124	-2
COc1ccc(CN(C)CC(=O)Nc2sc3c(c2C#N)CCC3)c(OC)c1	44	-4	i	5	-11	4
O=c1[nH]c(COc2ccc(Cl)cc2Br)nc2ccccc12	-3	-7	i	33	1	-2
O=C1/C(=C/c2ccco2)CCC1C1CCCC1 (stereo unspecified)	-8	-7	i	4	-2	-1
CCCCCc1c2c(cc(O)c1C(=O)O)OC(=O)c1c(cc(OC)cc1C(=O)CCCC)O2	62	-8	+	28	-6	26
Cc1ccc(CSCCNC(=O)c2ccc(C)cc2)cc1	-1	-6	i	62*	2	1
CN(C)CCCNc1nc2cc(-c3ccn[nH]3)sc2c(=O)n1C	nt	nt	nt	nt	11	nt
COc1ccccc1NC(=O)Cc1nnc(SCC(=O)NC2CCCCC2C)n1C (stereo unspecified)	-8	-6	i	36	13	1
C(=C\c1ccccc1)/CSc1ccccn1	+	1	+	8	-10	5
CC1=C/C(=C/N(C)c2ccccc2)C(=O)S1	52*	-3	+	31	39	-2
S=c1[nH]nc(C2CCCCC2)n1/N=C/c1ccccc1	-7	11	i	-84	-66	1
O=[N+]([O-])c1ccc(N/N=C/c2cccnc2)cc1	-23	1	i	8	-9	-5
O=C1CCCC(O)=C1N=Nc1ccc(C(=O)O)cc1	102*	59	+	7	21	84
COc1ccc(Cl)cc1Nc1nc(-c2sc(NC(=O)C(C)(C)C)nc2C)cs1	-18	7	i	101*	-1	-3
CCOC(=O)N1CCN(C(=O)CSc2nnc(Cc3cccn3C)n2CCc2ccccc2)CC1	9	-6	i	62*	-37	2
CC(C)COc1nc2ccccc2nc1N1CCN(C)CC1	28	-5	i	48	-1	-2
CC1CCCCC12NC(=O)N(CC(=O)Nc1sc3c(c1C(N)=O)CCC3)C2=O (stereo unspecified)	78*	14	+	21	-7	21
Cc1ccc2nc(SCC(=O)c3c(N)n(C)c(=O)n(C)c3=O)[nH]c2c1	-2	-1	i	-114	-103	5
O=C(NCc1ccc(Cl)cc1)c1cccc2c1C(=O)N(CC1CCCO1)C2 (stereo unspecified)	-5	-6	i	18	-5	0
CCN1C(=NCCc2ccccn2)N[C@@H](c2cccc(C(F)(F)F)c2)C(C(=O)OC)=C1C	nt	7	nt	nt	-100	32
CCOc1ccccc1NC(=O)C1CCCN(S(=O)(=O)c2ccc(-n3cnnn3)cc2)C1 (stereo unspecified)	-5	-8	i	42	6	-4
O=C(NCCO)c1ccc2nc(-c3ccco3)c(-c3ccco3)nc2c1	87*	78	+	74*	40*	79
Cn1cccc1/C=C1\SC(=O)N(c2ccc(O)cc2)C1=O	0.7*	-4	+	-5	17	2
CC(=O)c1ccc(OCc2nnn(CC(=O)NS(=O)(=O)Cc3ccccc3)c2-c2ccccc2)cc1	nt	nt	nt	nt	-5	nt
CCN1C/C(=C/c2ccc(N3CCOCC3)cc2)C(=O)/C(=C/c2ccc(N3CCOCC3)cc2)C1	?	nt	i	-12	-152	nt
Cc1cc(NS(=O)(=O)c2ccc(NC(=S)NC(=O)c3ccc(Br)cc3)cc2)no1	-9	-1	i	-9	42*	22
Cc1ccc2nc3c(cc(S(=O)(=O)c4ccccc4)c(=N)n3Cc3ccco3)c(=O)n2c1	70	9	i	11	-11	12
CC(C)NS(=O)(=O)c1ccc(NC(=S)NC(=O)c2ccc(-c3ccccc3)cc2)cc1	0	-3	i	26	41*	0
